Source: PubChem BioAssay (The Scripps Research Institute Molecular Screening Center)
In the library only some 4.8% were active in any assay of this set; here they are far more common.
hcDAF-12 act: H. contortus DAF-12 activation, primary screen; HEK293 hcDAF-12 lit1-tk-luc reporter, luminescence; 0% DMSO, 100% Δ7-dafachronic acid; activation, % at 6.8 µM; 370,000 tested, 1.4% active; AID 652067;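 active means activation above the mean of all tested compounds plus 3 SD, cut at about 5.5% in these data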;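 further: 100% = response to 3 µM Δ7-dafachronic acid high control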
ssDAF-12 act: S. stercoralis DAF-12 activation, primary screen; AID 652126; HEK293 ssDAF-12/GRIP1 lit1-tk-luc reporter, luminescence; % of 3 µM dafachronic acid response; activation, % at 6.8 µM; 370,000 tested, 1% active;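 active means activation above the mean over all tested compounds plus 3 SD, cut at about 0.9% in these data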;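 further: 0% = DMSO-only wells and 100% = 3 µM delta7-dafachronic acid wells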
DAX1 inh-1: DAX1 (NR0B1) inhibition, primary screen | HEK293T StAR-luciferase reporter, SF-1/DAX-1 repression relief | inhibition, % at 6.8 µM | 370,000 tested, 1.1% active | AID 652010;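 active means inhibition above the mean over all tested compounds plus 3 SD, cut at about 3.6% in these data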;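 further: 0% = DAX-1 cells with DMSO and 100% = cells lacking DAX-1 with DMSO; higher inhibition means more luminescence from relief of DAX-1 repression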
SMARCA2 act: increases SMARCA2 function in MMTV reporter cells; MG213 cells, MMTV-luciferase reporter, dexamethasone, overnight; activation, % at 9.1 µM; 370,000 tested, 1% active; in the data active means activation above about 7.8%;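 further: 0% = vehicle wells and 100% = reference activator wells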
hgDAF12 agonist: hgDAF-12 agonism, primary luciferase screen | HEK293 GAL4-hgDAF12 UAS-luciferase reporter, agonist luminescence; normalized to butyrate control | activation, % at 6.8 µM | 370,000 tested, 1.8% active;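 active means activation above a cutoff set at the mean of all screened compounds plus 3 SD, cut at about 10% in these data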;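 further: 0% = DMSO wells and 100% = sodium butyrate wells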
DAX1 inh-2: inhibitors of human orphan nuclear receptor DAX1 (NR0B1); HEK293 Gal4-DAX1 luciferase reporter, luminescence; inhibition, % at 6.75 µM; 340,000 tested, 0.99% active;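 active means inhibition above the mean over all tested compounds plus 3 SD, cut at about 4.2% in these data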;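 further: 0% = DAX1-transfected cells with DMSO and 100% = empty-vector control cells with DMSO; inhibition shows as a rise in luminescence from relieved DAX1 repression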
Target sequence (P51843 207-470 limits assumed): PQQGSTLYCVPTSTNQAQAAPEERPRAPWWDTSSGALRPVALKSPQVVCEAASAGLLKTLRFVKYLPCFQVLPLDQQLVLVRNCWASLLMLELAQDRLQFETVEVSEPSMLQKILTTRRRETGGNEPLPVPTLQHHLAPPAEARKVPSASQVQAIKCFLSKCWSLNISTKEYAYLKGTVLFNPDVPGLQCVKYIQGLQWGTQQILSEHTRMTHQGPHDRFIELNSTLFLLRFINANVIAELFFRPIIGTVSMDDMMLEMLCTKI
* hit, by the source's call; nt = not tested or not shown.

SMILES	hcDAF-12 act	ssDAF-12 act	DAX1 inh-1	SMARCA2 act	hgDAF12 agonist	DAX1 inh-2
COc1ccc(C2C(C(=O)OCC3CCCO3)=C(C)NC3=C2C(=O)CC(c2ccco2)C3)cc1O (configuration not stated)	-3	-1	0	7	0	-1
C=CCn1c(SCC(=O)Nc2ccc(Br)cc2)nc(O)cc1=O	-1	-1	-2	-1	-2	0
COCCn1c(C)cc(/C=C(\C#N)C(=O)OCC(=O)Nc2ccc(S(N)(=O)=O)cc2)c1C	6.4*	0	-1	-2	8	5.0*
O=C(O)c1ccc(-c2ccccc2)[nH]c1=O	-1	-1	0	5	-2	5.4*
Cc1nc(-c2ccc(NC(=O)/C=C\C(=O)O)cc2)cs1	-1	-1	0	2	9	-2
c1cncc(-c2csc(-c3cccnc3)n2)c1	1	-1	-1	-1	6	4.7*
COc1ccc(/C=N/NS(=O)(=O)c2ccc(C)cc2)cc1OC(=O)c1ccccc1	-2	-1	0	-1	1	1
O=C(c1ccccc1)n1ccc2ccc(-c3ccc4ccn(Cc5ccccc5)c4c3)cc21	2	0	-1	-3	11*	nt
O=C(N/N=C/c1cc([N+](=O)[O-])ccc1O)C12CC3CC(CC(C3)C1)C2	-1	-2	0	-4	0	4.2*
O=C(N/N=C1\CCc2ccccc21)c1ccccc1Cl	3	0	2	3	12*	3
CC(=O)N1CCOc2cc(S(=O)(=O)NCc3ccc(F)cc3)c(C)cc21	-2	-1	0	0	0	5.6*
Cc1csc(N/N=C/c2ccccn2)n1	6.2*	1.3*	2	-1	9	-2
COc1cccc(/C=C/C(=O)OCC(=O)N2CCCC2)c1OC	0	-1	4.4*	-1	3	1
CC(=O)Nc1cccc(-c2nc3ccc(NC(C)=O)cc3[nH]2)c1	1	-1	0	0	3	0
COc1ccc(C(=O)N/N=C/c2ccc(N3CCOCC3)o2)cc1OC	3	-2	0	0	-2	0
COCCn1c(SCC(=O)N2CC(=O)Nc3ccccc32)nc2ccccc21	5.8*	0	0	-1	3	2
Fc1ccc(-c2nnc(Cc3ccc(Cl)cc3)o2)cc1	-1	-1	1	0	12*	2
CN(Cc1ccc(F)cc1)C(=O)CCc1nnc(-c2ccccc2)o1	2	0	0	2	8	1
CCN(CC)CCCNc1nc2cc(OC)c(OC)cc2c2nc(-c3ccccc3)nn12	2	-1	0	4	0	1
CC(=O)Nc1ccc(NC(C)=C(C#N)C#N)cc1	1	-1	0	0	-2	4.3*
Cc1cc(C)c2c(c1)OC(=O)CC2c1ccc2c(c1)OCO2 (configuration not stated)	-2	-1	0	-4	-2	0
COC(=O)c1ccc(N2CCC(c3cc(-c4ccc(OC)cc4)n[nH]3)CC2)c([N+](=O)[O-])c1	-2	-2	-1	-6	1	0
COc1ccc(C2/C(=C(\O)c3cccc(OC)c3)C(=O)C(=O)N2c2ccccn2)cc1 (configuration not stated)	-1	-1	-1	0	1	6.8*
CSc1ccccc1OCc1cc(C(=O)NCc2cccc(C)n2)no1	4	-1	3	6	11*	2
CCC(=O)c1ccc(OCC(=O)Nc2nc(-c3cccnc3)cs2)cc1	3	0	1	-3	2	-2
SMILES	hcDAF-12 act	ssDAF-12 act	DAX1 inh-1	SMARCA2 act	hgDAF12 agonist	DAX1 inh-2
Cc1ccc(-n2c(C)cc(C(=O)CSc3nnnn3C)c2C)cc1	5	0	1	3	12*	0
COc1ccc(C(C(=O)NCc2ccccc2)N(C(=O)c2snc(C(N)=O)c2N)C2CCCC2)cc1 (configuration not stated)	-1	-1	0	-1	0	1
CC1CCN(C2=C(NS(=O)(=O)c3ccccc3)C(=O)c3ccccc3C2=O)CC1	2	-1	0	7.8*	4	-2
Cc1nnc(N2CCN(c3ccccc3)CC2)[nH]c1=O	-1	-1	-1	0	2	1
CC(=O)Nc1cc(-c2cccc(C(=O)NCCN(C)C)c2)cn2c(-c3ccccc3)cnc12	-2	-1	0	-1	4	nt
COc1ccccc1CNC(=O)C1CC(c2ccccc2[N+](=O)[O-])=NO1 (configuration not stated)	6.1*	0	0	-2	1	-1
